USP2a block – blocks human ubiquitin-specific protease USP2a | Potency, µM (top dose mostly 38.3 µM), hits mostly inhibitors | USP2 core, Ub-CHOP2 coupled fluorogenic reporter, 485/531 | O75604 | 330,000 compounds, 0.01% hits | AID 463254
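Cell-free coupled assay: 10nM USP2 core preincubated 30min RT with compound in Tris-HCl pH 8.0/CaCl2/CHAPS buffer, then 25nM Ub-CHOP2 and 25nM reporter substrate; fluorescence (Ex 485/Em 531) read after 60min RT, normalized to NEM inhibition, concentration-response curves fitted.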
RGS4 inhibitor – inhibitors of human regulator of G protein signaling 4; P49798; AID 504845; Transcreener GDP fluorescence polarization, RGS4-accelerated GTP hydrolysis; Potency, µM (doses to about 114 µM), usual class: inhibitors; 390,000 compounds, 0.039% hits; also: nearly all actives have a fitted effect of over 75% in size
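MLSMR compounds (23 nl, pin-transferred) preincubated 10 min at room temperature with a 500nM (2x) first reagent, then RGS4 at 900nM (2x) plus Transcreener GDP mix added; fluorescence polarization (620/688 nm) read before and after 90 min at 30 °C.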
BCR signal inh – chronic active BCR signaling inhibition; Potency, µM (top dose mostly 46.1 µM), actives largely listed as inhibitors; ABC-DLBCL IkBa-CBG/CBR reporter, luminescence ratio, 4 h; AID 493014; 340,000 compounds, 0.05% hits; active = well fitted inhibition curve with a large enough effect in the signal ratio, with a control signal flat, not every such curve was filed as active; inconclusive = small, poorly fitted or top-dose-only effect, or effect the other way, or a change in a side signal; the % refers to the signal ratio
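Concentration-response series (up to 46 uM) were applied to TMD8 dual-reporter cells for 4 h at 37C with doxycycline. Green/red ratio, after filter-overlap correction, defined %Activity; red signal alone was normalised to basal cells and zero luminescence.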
Eya2 inh – Eya2 (human) phosphatase inhibition | recombinant Eya2, OMFP fluorescence dephosphorylation (OMFP is methylfluorescein phosphate) | Potency, µM (series often up to 76.9 µM), hits mostly inhibitors | 330,000 compounds, 0.006% hits | AID 488837
Target sequence (O00167 whole entry, looked up): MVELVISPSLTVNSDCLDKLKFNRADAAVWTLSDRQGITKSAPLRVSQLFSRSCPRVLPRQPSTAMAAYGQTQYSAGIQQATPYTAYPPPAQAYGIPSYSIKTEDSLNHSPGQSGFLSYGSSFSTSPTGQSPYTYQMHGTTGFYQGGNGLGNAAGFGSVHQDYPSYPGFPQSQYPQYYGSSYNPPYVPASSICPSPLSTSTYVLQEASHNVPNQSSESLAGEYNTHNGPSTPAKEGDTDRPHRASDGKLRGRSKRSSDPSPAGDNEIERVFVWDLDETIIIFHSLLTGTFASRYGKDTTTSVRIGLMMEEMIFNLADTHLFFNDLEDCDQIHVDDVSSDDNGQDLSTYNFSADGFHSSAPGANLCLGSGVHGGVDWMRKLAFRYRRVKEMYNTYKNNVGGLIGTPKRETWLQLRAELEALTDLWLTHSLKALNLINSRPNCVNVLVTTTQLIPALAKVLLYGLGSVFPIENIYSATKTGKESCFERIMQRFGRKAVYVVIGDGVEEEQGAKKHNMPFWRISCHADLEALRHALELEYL
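Eya2 (0.2 uM) preincubated 10 min at ambient with compound, then OMFP substrate added at 50 uM; 10 min reaction in 50 mM HEPES pH 7.5, 50 mM NaCl, 5 uM MgCl2, 0.05% BSA, 1 mM DTT. Fluorescence read at Ex 485/Em 525 nm.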
GCN5L2 inh – inhibitors of human GCN5L2 histone acetyltransferase. Q92830. GCN5L2 HAT assay, ThioGlo1 CoA-SH fluorescence. Potency, µM (titrated, usually from 58.9 µM), most hits filed as inhibitors. 390,000 compounds, 0.21% hits. AID 504327
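Preincubate 20nM GCN5L2 with compound 15 min, RT → add 50uM ThioGlo1 + 75uM H3(1-25) + 70uM acetyl-CoA → read fluorescence 0 and 20 min. Primary qHTS; fluorescent artifacts likely.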
uPA generation – blocks generation of uPA at the cell surface; cell surface uPA generation assay, qHTS; Potency, µM (doses to about 38.3 µM), actives largely listed as inhibitors; 330,000 compounds, 0.31% hits; active = well fitted inhibition curve with a large enough effect; inconclusive = small, poorly fitted or top-dose-only effect; inactive = no such curve, though single readings can be large or run the other way; tested in mouse RAW 264.7 cells; also: nearly all actives have a fitted effect of over 55% in size
Large screens that a line does not name were inactive; ! = not active in a repeat. Hits are enriched below; roughly 0.52% of the tested compounds scored in any of these assays. Unless noted, calls follow the shape of the dose curve; as a rule, active = well fitted curve in the direction sought with a large enough effect; inconclusive = small, poorly fitted or top-dose-only effect, or another doubt; inactive = no such curve, though single readings can be large; an effect the other way counts as inactive or inconclusive.

CCCOP(=O)(c1ccc(N(C)C)cc1)C(O)c1ccc(Cl)cc1 (stereo not given)	BCR signal inh inconclusive
Cc1cc(Br)ccc1NC(=O)CN(C)C(=O)C1CCN(c2ncnc3sc(C)c(C)c23)CC1	uPA generation inconclusive (no result: USP2a block, BCR signal inh, Eya2 inh, GCN5L2 inh)
Cc1ccc2c(c1)C1C[N+](C)(CC(=O)Nc3ccccc3Cl)CCC1N2C(=O)c1ccccc1Cl (stereo not given)	BCR signal inh inconclusive
O=C1NC(=O)N(c2ccccc2)C(=O)/C1=C/C=C/c1ccco1	RGS4 inhibitor inconclusive, BCR signal inh inconclusive, uPA generation 10µM
O=C(C[C@H]1C/C=C\C[C@H](NC(=O)OCC2c3ccccc3-c3ccccc32)C(=O)O[C@H](c2ccccc2)CNC1=O)N[C@H](CO)Cc1ccccc1	BCR signal inh inconclusive
COCC1CCCCN1C(=O)c1ccc(OC)c(OC2CCN(C(C)C)CC2)c1 (stereo not given)	uPA generation inconclusive
COc1ccc(-c2oc3cc(OC)ccc3c(=O)c2O)cc1	GCN5L2 inh inconclusive (no result: USP2a block, BCR signal inh, Eya2 inh, uPA generation)
Cc1cccc(N2C(=O)NC(=O)/C(=C\C=C\c3ccco3)C2=O)c1	RGS4 inhibitor inconclusive, uPA generation 10µM
COc1ccc(OC)c(C2=NS(=O)(=O)N(C)C(C(=O)Nc3ccc(F)cc3F)=C2)c1	BCR signal inh inconclusive
COP(=S)(OC)SCn1nnc2ccccc2c1=O	RGS4 inhibitor inconclusive, GCN5L2 inh 40µM (no result: USP2a block, BCR signal inh, Eya2 inh, uPA generation)
O=C(O)Cc1ccccc1	none (no result: USP2a block, RGS4 inhibitor, BCR signal inh, Eya2 inh, uPA generation)
CN(C)c1ccc(Nc2ccc([N+](=O)[O-])cn2)cc1	BCR signal inh inconclusive
Cc1cccc(N2C(=O)NC(=O)/C(=C/c3ccc([N+](=O)[O-])o3)C2=O)c1	RGS4 inhibitor inconclusive, GCN5L2 inh 25µM
Cc1ccc(NC(=O)Cn2c(=O)oc3cc(S(=O)(=O)N4CCCCCC4)ccc32)cc1Cl	BCR signal inh inconclusive (no result: USP2a block, Eya2 inh, uPA generation)
COc1cccc(-n2c(O)c(C=NCCN3CCOCC3)c(=O)[nH]c2=O)c1	GCN5L2 inh 14µM
O=C1C=CC(=O)C(Cl)=C1	GCN5L2 inh 16µM (no result: USP2a block, RGS4 inhibitor, BCR signal inh, Eya2 inh, uPA generation)
COc1ccc(CN2C(=O)NC(=O)/C(=C/c3ccc([N+](=O)[O-])o3)C2=O)cc1	Eya2 inh inconclusive, GCN5L2 inh 22µM (no result: RGS4 inhibitor, uPA generation)
Cc1ccc(NC(=O)c2ccc(S(=O)(=O)N(C)c3ccccc3)cc2)cc1S(=O)(=O)N1CCOCC1	uPA generation inconclusive (no result: USP2a block, BCR signal inh, Eya2 inh, GCN5L2 inh)
C[C@]12CC[C@@H]3c4ccc(O)c(O)c4CC[C@H]3[C@@H]1CC[C@@H]2O	RGS4 inhibitor inconclusive, BCR signal inh inconclusive, uPA generation inconclusive
O=c1[nH]c(=O)n(-c2cccc(Cl)c2)c(O)c1C=NCCN1CCCCC1	none
Cc1nc2c(=O)n(C)c(=O)nc-2n(C)n1	RGS4 inhibitor inconclusive, BCR signal inh inconclusive, Eya2 inh 35µM
COc1cccc(NC(=O)C2CCN(c3nnc(C)c4c(C)n(-c5ccccc5)nc34)CC2)c1	BCR signal inh inconclusive (no result: USP2a block, Eya2 inh, uPA generation)
Cc1ccc(N2C(=O)NC(=O)/C(=C\C=C\c3ccco3)C2=O)cc1	RGS4 inhibitor inconclusive, BCR signal inh inconclusive, Eya2 inh inconclusive, uPA generation 7.9µM
C[C@H]1CCC/C=C/C2C[C@H](O)CC2[C@H](O)/C=C/C(=O)O1 (stereo not given in full)	BCR signal inh inconclusive, uPA generation 0.32µM
O=C(O)CNC(=O)[C@@H](CS)Cc1ccccc1	GCN5L2 inh 13µM (no result: USP2a block, RGS4 inhibitor, BCR signal inh, Eya2 inh, uPA generation)
CCc1cn(C2CC(O)C(CO)O2)c(=O)[nH]c1=O (stereo not given)	uPA generation 10µM
O=c1oc(Cl)c(Cl)c2ccccc12	RGS4 inhibitor 11µM!
C[C@]12CC[C@@H]3c4ccc(OC(=O)N(CCCl)CCCl)cc4CC[C@H]3[C@@H]1CC[C@@H]2O	GCN5L2 inh 13µM (no result: USP2a block, RGS4 inhibitor, BCR signal inh, Eya2 inh, uPA generation)

Screening data deposited in PubChem by National Center for Advancing Translational Sciences (NCATS).
